These results are taken from PubChem BioAssay (NCI).

Experiment in all cases: NCI-60 one-dose screen, 48 h (100 = growth as untreated, 0 = no growth, -100 = all killed)
What all share (conditions): 10 µM unless noted

Assay [1] concerns NCI-H23 lung.
For assay [2], the system named is NCI-H226 lung.
In assay [3] the test system is NCI-H322M lung.
Assay [4] deals with HOP-62 NSCLC.
Assay [5] has as its system NCI-H460 lung.
Assay [6] relates to HOP-92 NSCLC.
Assay [7] has as its system NCI-H522 lung.
Assay [8] concerns A549/ATCC NSCLC.
The subject of assay [9] is 786-0 renal.
Assay [10] concerns COLO 205 colon.

Compounds without any hit were thinned out: in the full panel of roughly 83,000, 20% have a hit.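 In brief: 96-well plates, 48 h treatment, single concentration, percent growth endpoint.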 A number with no mark means an inactive call. The source made the active and inactive calls. The calls were made as follows: active = growth percent below 10; inactive = the rest.

For `Cc1ccc(S(=O)(=O)N2CCCC2CO)cc1` (stereo not given), the growth in assay [1] is 84.9%; in assay [2] it was 99.9%; in assay [3], 93.6%; in assay [4] it was 188%; in [5], 99.9%; in assay [6], 76.9%. The growth was 90.7% in assay [7], 103% in assay [8], 100% in [9] and 103% in assay [10].
In the case of `CCCCCCCCn1ccc2cc(NC(=O)CN3CCN(c4nc(C)cc(Cl)n4)CC3)ccc21`, the growth in [1] is 91.5%; in [2] it was 88.9%; in assay [3], 87.8%; in [4], 99.3%; in assay [5], 100%; in [6] it was 79.3%. Further, the growth was 81.5% in [7], 96.3% in assay [8], 97.7% in [9] and 100% in assay [10].
As to `O=S(=O)(Nc1ccc(Cl)cc1)c1ccc(-c2cnc(C3CC3)o2)cc1`, the growth in assay [1] was 34.5%; in assay [2] it was 61.4%; in [3], 44%; in [4], 28.8%; in assay [5] it was 9.01% (active); in assay [6], 41%. Moreover, the growth is 11.4% in assay [7], 40.4% in assay [8], 41.1% in [9] and 9.01% (active) in assay [10].
As to `Nc1c(C(=O)Nc2ccncc2)sc2nc3c(cc12)CCCCCC3`, the growth in assay [1] was 88.6%; in assay [2], 80.4%; in assay [3], 80.6%; in assay [4], 96.6%; in assay [5], 89.9%; in assay [6], 67.1%. Besides, the growth is 81.6% in assay [7], 76.7% in assay [8], 74.6% in assay [9] and 104% in assay [10].
Regarding `O=C(O)c1ccc(-n2cc(/C=N/Nc3ccc(F)cc3)c(-c3cc4ccccc4oc3=O)n2)cc1`, the growth in assay [1] was 90.8%; in assay [2] it was 101%; in assay [3] it was 85.4%; in assay [4] it was 84.3%; in assay [5] it was 96.5%; in [6], 81.5%. Also, the growth was 50.9% in [7], 92.9% in [8], 74.6% in [9] and 110% in [10].
Take `O=S(=O)(NCCNc1nccc(-c2c(-c3cccc(F)c3)nc3occn23)n1)c1ccc(Br)cc1`: the growth in assay [1] is 87.9%; in [2], 75.5%; in assay [3], 82.1%; in [4], 90.1%; in assay [5] it was 68.5%; in [6], 74.7%. Besides, the growth in [7] was 81.8%; in assay [8], 53.9%; in assay [9], 76.3%; in assay [10] it was 85.4%.
As for `Cc1ccc(-c2nn(-c3ccccc3)cc2C=C2C(=O)ON=C2C(C)C)cc1`, the growth in assay [1] is 89.2%; in assay [2] it was 95.3%; in [3], 91.2%; in assay [4], 88.6%; in [5], 80%; in assay [6], 86%. For the same compound, the growth is 74% in assay [7], 86.8% in [8], 78.7% in assay [9] and 114% in assay [10].
For the compound `CCCCC(=O)Nc1ncc(Cc2ccc(Cl)cc2)s1`, the growth is 90.3% in assay [1]; 82% in assay [2]; 86.8% in [3]; 68.8% in [4]; 60.7% in assay [5]; 69.7% in assay [6]. Besides, the growth is 50.1% in assay [7], 53.1% in [8], 80.7% in assay [9] and 76.5% in [10].
Take `S=C1CCSC(=S)N1CCCN1C(=S)CCSC1=S`: the growth in assay [1] is 81.1%; in assay [2], 101%; in [3], 113%; in assay [4] it was 90.5%; in [5], 97.7%; in assay [6] it was 106%. The growth is 5.23% (active) in [7], 97.7% in assay [8], 44.9% in [9] and 64.2% in assay [10].
`CO[C@]12C=C/C(=C(/C(=O)OCc3cccnc3)C(=O)CCCCCCCC[C@@]3(OC)C=C/C(=C(/C(=O)OCc4cccnc4)C(=O)CCCCCCCC1)O3)O2`: the growth is -53.1% (active) in assay [1]; -45.6% (active) in [2]; 18.3% in assay [3]; 30.9% in assay [4]; 3.19% (active) in assay [5]; 2.61% (active) in assay [6]. In addition, the growth was -4.14% (active) in [7], 10.7% in [8], -38.4% (active) in assay [9] and -0.264% (active) in assay [10].
As to `Cc1ccc(-c2csc(NC(=O)CN3CCN(c4cc5c(cc4F)c(=O)c(C(=O)O)cn5C4CC4)CC3)n2)cc1`, the growth in [1] was 4.26% (active); in assay [2], 28.6%; in assay [3] it was 12.4%; in assay [4], 11.2%; in [5], 14.4%; in assay [6], -16.4% (active). Also, the growth in assay [7] was -11.7% (active); in assay [8], 3.47% (active); in assay [9], 22.6%; in assay [10], -17.6% (active).
Consider `Cc1cccc2c1NC(=O)C2(c1ccc(O)cc1)c1ccc(O)cc1`, for which the growth in [1] is 38%; in assay [2], 25.2%; in assay [3], 10.1%; in assay [4], 92%; in assay [5] it was 103%; in assay [6], 48.7%. In addition, the growth in assay [7] was 61.4%; in assay [8], 71.6%; in assay [9], 94.8%; in assay [10], -4.74% (active).
For `COc1ccc(NC(=O)c2sc3nc(C)c(C(=O)/C=C/c4cccc(OC)c4)cc3c2N)cc1`, the growth in assay [1] was 54.6%; in [2], 71.8%; in [3] it was 18%; in [4] it was 61.8%; in assay [5] it was -7.38% (active); in [6], 90.9%. For the same compound, the growth in assay [7] is 39.2%; in assay [8], 13.2%; in assay [9], 10.9%; in assay [10] it was 45.9%.
Turning to `COc1ccc(-c2nc3c(c(-c4ccccc4)nn3-c3ccccc3)c(-c3ccc(N4CCN(C)CC4)cc3)c2C#N)cc1`, the growth in assay [1] was 98.6%; in assay [2], 94.2%; in [3], 97.5%; in [4], 103%; in assay [5], 101%; in [6], 83.2%. Further, the growth is 94.4% in [7], 89.3% in assay [8], 78.9% in assay [9] and 114% in [10].
For `O=Nc1c(-c2c(O)[nH]c3ncccc23)[nH]c2ccccc12`, the growth is 69.7% in [1]; 78.6% in [2]; 30.7% in [3]; 45.9% in assay [4]; 52.2% in [5]; 54% in assay [6]. The growth in assay [7] is 47.6%; in assay [8] it was 46.6%; in assay [9], 43.3%; in assay [10] it was 108%.
For the compound `N#Cc1c(N)nnn1Cc1cc(=O)oc2c1ccc1ccccc12`, the growth was 93.2% in assay [1]; 83.9% in [2]; 102% in [3]; 101% in [4]; 101% in assay [5]; 87.8% in [6]. For the same compound, the growth in assay [7] was 78.1%; in [8] it was 91.1%; in assay [9] it was 102%; in [10], 112%.
As to `C=C(C)[C@@H]1CC[C@]2(C(=O)NCCNCCN)CC[C@]3(C)[C@H](CC[C@@H]4[C@@]5(C)C/C(=C/c6ccncc6)C(=O)C(C)(C)[C@@H]5CC[C@]43C)[C@@H]12`, the growth in assay [1] is 97.2%; in [2], 100%; in assay [3], 94.2%; in assay [4] it was 101%; in assay [5], 99.2%; in assay [6], 75.5%. Besides, the growth in [7] was 94.7%; in assay [8], 99.9%; in assay [9], 90.2%; in assay [10], 88.9%.
Regarding `OCCOCCN(Cc1ccccn1)Cc1cc(I)cc(I)c1O`, the growth in assay [1] is 90.2%; in assay [2] it was 83.1%; in assay [3], 82.9%; in assay [4], 84.9%; in assay [5] it was 59.5%; in assay [6], 90.2%. Moreover, the growth in assay [7] was 74.4%; in assay [8], 88.5%; in assay [9], 85.2%; in assay [10] it was 107%.
As to `CCN(CC)CCOc1ccc(C(=C(C)c2ccc(Cl)cc2)c2ccc(OCCN(CC)CC)cc2)cc1`, the growth in assay [1] was 3.75% (active); in [2] it was 103%; in [3], -29.9% (active); in assay [4], -61.5% (active); in assay [5] it was -76.6% (active); in assay [6], 6.28% (active). Also, the growth in assay [7] is -67.2% (active); in [8] it was -68.9% (active); in [9], -97.6% (active); in [10], -68.7% (active).
With `COc1ccc2nc(NC(=O)CSc3nnc4n3S(=O)(=O)c3ccccc3N4C)sc2c1`, the growth in [1] was 94.9%; in assay [2], 103%; in [3] it was 102%; in [4], 97.9%; in [5] it was 112%; in assay [6] it was 90.5%. In addition, the growth is 70.9% in assay [7], 77.9% in assay [8], 103% in assay [9] and 138% in assay [10].
With `CC(C)CCNC(=O)Cn1cccc(NC(=O)OCc2ccccc2)c1=O`, the growth in assay [1] was 88%; in [2] it was 87.4%; in [3] it was 112%; in [4], 93.8%; in [5] it was 102%; in assay [6], 91.5%. Moreover, the growth in [7] is 88.2%; in assay [8] it was 95.6%; in assay [9], 111%; in assay [10], 108%.
For `OCCCC1CCN(C(Cc2ccccc2)c2ccccc2)CC1` (stereo not given), the growth is 102% in [1]; 102% in assay [2]; 93.7% in assay [3]; 87.2% in assay [4]; 106% in [5]; 80.6% in [6]. Further, the growth in assay [7] was 43.9%; in [8], 73.3%; in assay [9], 82.5%; in assay [10], 79.9%.
On to `CC(C)c1ccc(NC(=O)Nc2ccc(NC(=O)CCCC(=O)NOCc3ccccc3)cc2)cc1`, for which the growth is 98.4% in assay [1]; 85.2% in assay [2]; 90.6% in assay [3]; 91.2% in [4]; 77.9% in assay [5]; 104% in [6]. Besides, the growth in assay [7] was 71.3%; in assay [8], 85.3%; in assay [9], 101%; in assay [10] it was 93.4%.
With `C[C@H](NC(=O)[C@@H](C)N)[C@H](Oc1ccc2c(cnn2-c2ccc(F)cc2)c1)c1ccc2c(c1)OCCO2`, the growth was 83.7% in [1]; 83.9% in assay [2]; 75.5% in [3]; 50.6% in assay [4]; 0.905% (active) in assay [5]; -4.6% (active) in assay [6]. Also, the growth in [7] was 24.8%; in [8] it was 39.3%; in [9], 56.7%; in [10], -3.17% (active).
Take `O=C(/C=C/c1ccc(Cl)cc1)c1cccc(Nc2nc(Nc3ccccc3)nc(Nc3ccccc3)n2)c1`: the growth was 85.8% in assay [1]; 96.9% in assay [2]; 94.6% in [3]; 85.2% in assay [4]; 103% in assay [5]; 24.1% in assay [6]. In addition, the growth was 89.3% in [7], 81.8% in [8], 86.4% in assay [9] and 93.1% in assay [10].
On to `Cc1ccc(-n2c(=S)[nH]c3sc4c(c3c2=O)CCC(=O)C4)cc1`, for which the growth in assay [1] is 68.7%; in [2], 83.4%; in assay [3] it was 89.5%; in assay [4], 63.6%; in assay [5], 17.2%; in [6], 57%. Further, the growth in [7] was 10.2%; in [8], 51.8%; in assay [9], 29.5%; in assay [10] it was 81.6%.
